The nature of experiment [1]: compounds binding Alexa647 anti-His antibody – biochemical, small-molecule microarray, 635 nm fluorescence, artefact control for SMM control protein annotation, primary screen (AID 1128).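 Further: score merges feature fluorescence with signal-to-noise for each printed compound spot.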 The note with it: higher = more signal.
Experiment [2] relates to Human papillomavirus type 1a E7 protein (residues 1-88). Put plainly: HPV1a E7 small-molecule binders, primary screen, biochemical, small-molecule microarray, residues 1-88, 635 nm (AID 1129). The note with it: small-molecule microarray binding, fluorescence 635 nm; higher = more signal.
For experiment [3], the target named is Focal adhesion kinase 1 (Homo sapiens) (UniProt Q05397). Nature of the experiment: PTK2 protein binding on printed compound slides – biochemical, small-molecule microarray, 635/667 nm fluorescence, BSA, DTT, primary screen (AID 1130).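 Further: composite of spot emission at 667 nm and signal to noise over triplicate slides.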 Conditions: 635 nm fluorescence, higher = more signal.
Chain of Focal adhesion kinase 1 (Homo sapiens) (Q05397 whole entry, looked up): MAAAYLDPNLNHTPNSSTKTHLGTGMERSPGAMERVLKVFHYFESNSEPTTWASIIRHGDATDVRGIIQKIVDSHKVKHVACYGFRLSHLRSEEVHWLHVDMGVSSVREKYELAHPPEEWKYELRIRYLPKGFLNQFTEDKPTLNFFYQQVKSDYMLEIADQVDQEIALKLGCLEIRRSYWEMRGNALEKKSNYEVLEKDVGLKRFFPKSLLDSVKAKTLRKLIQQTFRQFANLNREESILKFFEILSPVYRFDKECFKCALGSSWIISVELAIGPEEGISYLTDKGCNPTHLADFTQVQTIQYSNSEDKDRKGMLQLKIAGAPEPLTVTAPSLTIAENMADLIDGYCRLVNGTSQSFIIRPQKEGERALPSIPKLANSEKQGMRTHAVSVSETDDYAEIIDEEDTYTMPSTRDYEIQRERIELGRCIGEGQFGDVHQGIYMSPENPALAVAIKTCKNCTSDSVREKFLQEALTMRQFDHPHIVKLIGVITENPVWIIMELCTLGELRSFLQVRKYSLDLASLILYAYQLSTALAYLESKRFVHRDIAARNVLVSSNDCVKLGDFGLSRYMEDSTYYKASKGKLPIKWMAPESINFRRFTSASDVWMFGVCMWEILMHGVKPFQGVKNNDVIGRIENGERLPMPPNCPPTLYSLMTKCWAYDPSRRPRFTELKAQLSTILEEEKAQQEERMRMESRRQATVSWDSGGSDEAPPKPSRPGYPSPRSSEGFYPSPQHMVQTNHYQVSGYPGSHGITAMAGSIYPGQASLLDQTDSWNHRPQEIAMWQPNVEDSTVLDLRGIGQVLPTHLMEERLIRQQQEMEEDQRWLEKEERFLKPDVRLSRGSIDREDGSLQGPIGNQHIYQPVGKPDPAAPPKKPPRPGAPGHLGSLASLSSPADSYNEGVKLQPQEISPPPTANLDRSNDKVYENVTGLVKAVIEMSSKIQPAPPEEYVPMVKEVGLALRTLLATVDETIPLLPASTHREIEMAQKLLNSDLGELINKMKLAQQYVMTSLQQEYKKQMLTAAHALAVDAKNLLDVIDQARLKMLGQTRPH
For experiment [4], the system named is Fibrinogen (Alexa647-labelled). Nature of the experiment: Alexa647-fibrinogen binding to printed small molecules – biochemical, small-molecule microarray, 635/667 nm fluorescence, artefact control for SMM control-protein annotation, profiling panel (AID 1131).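 Further: z-score merges 667 nm fluorescence with per-spot signal-to-noise over triplicate slides.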 The note with it: fibrinogen-A647 binding fluorescence, higher = more signal.
The target of experiment [5] is Follistatin (Homo sapiens) (UniProt P19883). Put plainly: FST protein binding to printed compounds – biochemical, small-molecule microarray, 635/667 nm fluorescence, primary screen (AID 1132). Conditions: 635 nm fluorescence, higher = more signal.
Chain of Follistatin (Homo sapiens) (P19883 whole entry, looked up): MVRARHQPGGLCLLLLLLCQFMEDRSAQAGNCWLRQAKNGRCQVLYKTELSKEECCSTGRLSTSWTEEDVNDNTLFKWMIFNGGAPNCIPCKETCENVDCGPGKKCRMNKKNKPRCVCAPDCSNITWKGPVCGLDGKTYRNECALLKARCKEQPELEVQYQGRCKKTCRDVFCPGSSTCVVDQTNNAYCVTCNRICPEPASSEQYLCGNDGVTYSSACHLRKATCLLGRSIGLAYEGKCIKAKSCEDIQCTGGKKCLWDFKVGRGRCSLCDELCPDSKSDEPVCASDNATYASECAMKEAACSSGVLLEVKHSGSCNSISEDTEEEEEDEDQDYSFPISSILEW
Experiment [6] deals with Fibroblast growth factor 2 (Homo sapiens) (UniProt P09038). Put plainly: basic fibroblast growth factor binding to printed compounds – biochemical, small-molecule microarray, 635/667 nm fluorescence, primary screen (AID 1133). Conditions: FGF2, fluorescence 635/667, higher = more signal.
Chain of Fibroblast growth factor 2 (Homo sapiens) (P09038 whole entry, looked up): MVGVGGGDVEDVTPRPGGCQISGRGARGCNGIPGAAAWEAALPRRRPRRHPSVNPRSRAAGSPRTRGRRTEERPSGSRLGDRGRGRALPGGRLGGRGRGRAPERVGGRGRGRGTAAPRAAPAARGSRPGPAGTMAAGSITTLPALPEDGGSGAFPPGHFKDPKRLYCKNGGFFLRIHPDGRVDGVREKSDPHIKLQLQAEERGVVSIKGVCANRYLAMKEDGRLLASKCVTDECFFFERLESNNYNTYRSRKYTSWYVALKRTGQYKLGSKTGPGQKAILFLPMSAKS
Experiment [7] in a line: JC-1 mitochondrial potential readout, lung cancer cells – cell-based, A549, JC-1 fluorescence, basal, 24 h, 100 nL, profiling panel (AID 1138).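 Further: A549 lung adenocarcinoma cells under basal conditions with no added stimulus; test concentration not given here.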 The note with it: higher = more signal.
A further experiment has as its system Lefty1. Nature of the experiment: Lefty1 protein binding to printed compounds – biochemical, small-molecule microarray, 635/667 nm fluorescence, primary screen (AID 1139). Conditions: fluorescence 635/667, higher = more signal.
The subject of experiment [8] is wheat germ agglutinin (Triticum aestivum), Alexa647-labelled. Nature of the experiment: Alexa647-WGA lectin binding to printed small molecules – biochemical, small-molecule microarray, 635/667 nm fluorescence, artefact control for SMM control-protein annotation, profiling panel (AID 1140).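 Further: score merges 667 nm feature emission with signal to noise over triplicate slides.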 Conditions: WGA-A647 binding, 635 nm fluorescence, higher = more signal.
The target in experiment [9] is Luciferin 4-monooxygenase (Photinus pyralis) (UniProt P08659). Nature of the experiment: inhibition of purified Photinus pyralis luciferase – biochemical, luminescence, purified enzyme, 2006 set, primary screen (AID 1141).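 Further: cell-free assay with purified firefly luciferase at 100 ng per well in PBS; test concentration not given here.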 The note with it: purified firefly luciferase, SteadyGlo luminescence, 30 min; higher = more signal, called active from +8 up or from −8 down.
Chain of Luciferin 4-monooxygenase (Photinus pyralis) (P08659 whole entry, looked up): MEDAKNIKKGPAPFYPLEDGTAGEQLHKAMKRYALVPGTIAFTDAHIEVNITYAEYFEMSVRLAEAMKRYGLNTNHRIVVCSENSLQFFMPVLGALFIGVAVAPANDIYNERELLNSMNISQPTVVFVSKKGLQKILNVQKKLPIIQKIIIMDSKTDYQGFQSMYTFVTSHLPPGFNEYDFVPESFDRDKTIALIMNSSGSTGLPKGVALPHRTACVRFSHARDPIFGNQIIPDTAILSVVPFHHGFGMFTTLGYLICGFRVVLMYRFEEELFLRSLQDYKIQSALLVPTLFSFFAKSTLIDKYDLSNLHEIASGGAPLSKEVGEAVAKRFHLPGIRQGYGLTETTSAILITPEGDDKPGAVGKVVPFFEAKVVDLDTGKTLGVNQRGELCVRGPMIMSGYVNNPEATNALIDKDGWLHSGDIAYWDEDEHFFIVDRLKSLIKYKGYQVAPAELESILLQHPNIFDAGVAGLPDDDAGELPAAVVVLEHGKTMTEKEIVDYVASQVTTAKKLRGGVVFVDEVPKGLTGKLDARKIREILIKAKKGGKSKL

Activity calls are given as the source filed them.

For the compound `CC(C)[C@@H](C(=O)O)n1cc(C2(O)CCCCC2)nn1`, the composite z-score was 0.948 in experiment [1]; 1.1 in experiment [2]; 0.167 in experiment [3]; 0.598 in experiment [4]; 0.486 in experiment [5]; 0.2 in experiment [6]. The values for the composite z-score (with Lefty1; in [8]) were 0.528 and 0.0063, respectively. Also, the values for the z-score in experiment [7] and in [9] were 0.0494 and 0.983 (inactive), respectively.
On to `O=C1C[C@@](C(=O)NCc2ccccc2)(c2ccc([N+](=O)[O-])cc2)[C@@H](c2ccc(CO)cc2)N1CC12CC3CC(CC(C3)C1)C2`, for which the composite z-score in experiment [1] was 0.729; in experiment [2] it was 1.19; in experiment [3] it was 1.42; in experiment [4], -0.151; in [5], 1.33; in experiment [6] it was 1.46. Moreover, the composite z-score in the experiment with Lefty1 worked out at 0.943; in experiment [8] it was 0.162. Also, the figures for the z-score in experiment [7] and in experiment [9] were 1.44 and -0.756 (inactive), respectively.
In the case of `O=C1O[C@H](c2ccccc2)[C@H](c2ccccc2)N2[C@H]1[C@@H](C(=O)NC[C@H](O)c1ccccc1)[C@]1(C(=O)Nc3ccccc31)[C@H]2c1ccc(O)cc1`, the composite z-score in experiment [1] was 0.885; in experiment [2], 0.973; in [3], 0.223; in [4] it was 0.141; in [5] it was 1.22; in experiment [6], 1.71. Besides, the composite z-score amounted to 0.947 in the experiment on Lefty1 and 0.39 in [8]. Moreover, the z-score was -0.236 in [7] and 0.363 (inactive) in experiment [9].
Take `C=C(/C(=C/C[C@H](OC(=O)c1ccncc1)c1ccc(OCCO)cc1)c1cc(C(=O)OC)ccc1OC)C(C)C`: the composite z-score in experiment [1] was found to be 0.785; in [2], 1; in [3], 0.359; in [4] it was 0.821; in experiment [5], 0.789; in [6] it was 0.494. For the same compound, the composite z-score in the experiment on Lefty1 is 0.546; in experiment [8], 0.681. Further, the z-score in [7] was -0.228; in experiment [9] it was -0.357 (inactive).
Consider `CCOC(=O)C[C@H]1[C@H](OC(=O)c2ccc(-c3ccccc3)cc2)[C@@H](NC(=O)c2ccccc2)c2cc(OCCCO)ccc2N1C(=O)Cc1ccc(OC)cc1`, for which the composite z-score in experiment [1] was -0.913; in experiment [2], -0.509; in experiment [3], -0.355; in [4], -0.264; in experiment [5] it was -0.434; in experiment [6] it was 0.1. For the same compound, the composite z-score in the experiment with Lefty1 is -0.336; in [8], -0.126. Also, the z-score in experiment [7] was 1.45; in experiment [9] it was -0.938 (inactive).
On to `CN(C)CCCCCCNC(=O)[C@@H]1C[C@@H]2C(=O)N3CCC[C@H]3C(=O)N2[C@@H]1c1ccc(O)cc1`, for which the composite z-score in experiment [1] was 3.06; in experiment [2], 1.11; in experiment [3] it was -0.135; in [4], 0.539; in [5], 1.47; in experiment [6] it was 1.74. For the same compound, the values for the composite z-score (in the experiment on Lefty1; in experiment [8]) were 1.72 and 0.758, respectively. Further, the z-score in [7] was 0.334; in [9] it was -0.934 (inactive).
Turning to `O=C1[C@@]23C=C(Br)[C@H](C[C@@H]2COC3)[C@]12CO2`, the composite z-score in experiment [1] was -2.07; in experiment [2], -3.63; in experiment [3] it was 0.406; in [4] it was -2.79; in [5] it was -0.362; in experiment [6], -0.829. Also, the figures for the composite z-score (in the experiment on Lefty1; in experiment [8]) were -0.921 and -2.06, respectively. Moreover, the z-score is -0.096 in experiment [7] and -0.0914 (inactive) in experiment [9].
Turning to `[N-]=[N+]=Nc1ccccc1C[C@@]1(C(=O)N2CCCCC2)N=C(c2ccc(OCCCO)cc2)O[C@@H]1c1ccccc1`, the composite z-score in [1] was 1.63; in [2], 1.2; in [3], 0.98; in experiment [4], 0.95; in experiment [5] it was 0.72; in [6], 0.11. Moreover, the composite z-score is -0.322 with Lefty1 and 1.31 in [8]. Moreover, the z-score in [7] was 1.13; in experiment [9], -2.98 (inactive).
In the case of `C[N+](C)(C)CCCC[C@@H]1NC(=O)[C@@H]2C[C@H](C(=O)NCCCCCCNC(=O)CS)[C@H](c3ccc(O)cc3)N2C1=O`, the composite z-score is 0.271 in experiment [1]; -0.982 in experiment [2]; -0.531 in [3]; -0.33 in experiment [4]; 0.0054 in experiment [5]; -0.117 in [6]. The figures for the composite z-score (with Lefty1; in experiment [8]) were -0.237 and -0.341, respectively. In addition, the z-score was -0.122 in [7] and 0.182 (inactive) in experiment [9].
In the case of `C=CC[C@]1(C(N)=O)COC(c2ccc(OCCCO)cc2)=N1`, the composite z-score in [1] stood at 1.07; in experiment [2] it was 0.017; in experiment [3], 0.2; in experiment [4], 0.561; in experiment [5], 0.786; in experiment [6], 1.31. For the same compound, the composite z-score with Lefty1 was 0.863; in [8] it was 0.493. Moreover, the z-score is 0.359 in experiment [7] and 0.322 (inactive) in [9].
As to `NC(=O)[C@@H]1[C@H]2C(=O)O[C@H](c3ccccc3)[C@H](c3ccccc3)N2[C@H](c2ccc(O)cc2)[C@@]12C(=O)Nc1ccc(C#CC3=CCCCC3)cc12`, the composite z-score is 1.43 in experiment [1]; 1.18 in [2]; 0.284 in experiment [3]; 0.789 in experiment [4]; 1.02 in experiment [5]; -0.201 in [6]. Also, the composite z-score in the experiment with Lefty1 stood at 0.847; in experiment [8] it was 1.03. The z-score in experiment [7] is -2.5; in experiment [9], -0.589 (inactive).
As to `CC1CC/C=C\[C@H]2OC34C=CCN(c5ccc6ccccc6c5)C(=O)[C@H]3N(CCO)C(=O)[C@@H]4C2C(=O)O1` (stereo not given in full), the composite z-score was -0.9 in experiment [1]; -0.898 in [2]; -0.645 in [3]; -0.0601 in experiment [4]; -0.839 in [5]; -0.467 in [6]. Moreover, the values for the composite z-score (with Lefty1; in [8]) were -0.708 and 1.03, respectively. Further, the z-score in experiment [7] was -0.245; in experiment [9] it was 0.288 (inactive).
As for `C=CCN1Cc2ccccc2[C@@H]2OC(c3ccc(OCCCO)cc3)=N[C@]2(CCS(=O)(=O)c2ccccc2)C1=O`, the composite z-score in experiment [1] was 1.56; in experiment [2], 1.2; in experiment [3], 0.772; in [4], 0.811; in [5], 1.4; in experiment [6], 1.78. Also, the composite z-score was 0.602 in the experiment with Lefty1 and 0.393 in experiment [8]. In addition, the z-score in experiment [7] was 1.37; in [9], -2.38 (inactive).

Values taken from PubChem BioAssay.
